Measurements reported in paper PMC7826789 (International Journal of Molecular Sciences, 2021).
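Also: KINOMEscan scanMAX binding as percent activity remaining versus control; lower means stronger binding.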

Each molecule was assayed on MAP4K3. Details: Compound Concentration (nM):1000.
For O=C(Nc1n[nH]c2nc(-c3ccc(O)cc3)c(Br)cc12)C1CC1 [SB-725317], the “Percent Control” value was 100%.
CC1=C(C(=O)Nc2ccc3[nH]ncc3c2)C(c2ccc(Cl)c(Cl)c2)CC(=O)N1 (stereo not shown) [GSK299115A] was tested, and the “Percent Control” value was 79%.
For NS(=O)(=O)c1ccc(N/N=C2\C(=O)Nc3ccc(Cl)cc32)cc1 [GW280670X], the “Percent Control” value was 94%.
CC1=C(C(=O)Nc2ccc3[nH]ncc3c2)C(c2ccc3ccccc3c2)CC(=O)N1 (stereo not shown) [GSK270822A] was tested, and the “Percent Control” value was 90%.
In the case of COc1cccc(-c2c[nH]c3c(N/N=C/c4ccncc4)ncnc23)c1 [GW814408X], the “Percent Control” value is reported as 93%.
For NS(=O)(=O)c1ccc(N/N=C2\C(=O)Nc3ccc(C(=O)NCCc4c[nH]cn4)cc32)cc1 [GW300660X], the “Percent Control” value was 86%.
With CN(C)CCNC(=O)Nc1ccc(N(C)c2ccnc(Nc3ccc(CS(C)(=O)=O)cc3)n2)cc1.Cl [GW830900A] the “Percent Control” value was 69%.
With COc1ccc2cc(-c3c(-c4ccncc4)nc(-c4ccc(S(C)(=O)=O)cc4C)n3C)ccc2c1 [SB-633825] the “Percent Control” value was 93%.
NS(=O)(=O)c1ccc(N/N=C2\C(=O)Nc3ccc(-c4cnco4)cc32)cc1 [GW276655] was tested, and the “Percent Control” value was 85%.
For CN(C)c1cc2c(Nc3ccc4c(cnn4Cc4ccccc4)c3)ncnc2cn1 [GW282974X], the “Percent Control” value was 100%.
With COc1ccc2c(-c3ccnc(Nc4cccc(OC(F)(F)F)c4)n3)cnn2n1 [GW810372X] the “Percent Control” value was 100%.
With Cl.O=C(O[C@H]1CN[C@H](C#Cc2cc3ncnc(Nc4ccc5c(cnn5Cc5ccccc5)c4)c3s2)C1)N1CCOCC1 [GSK200398A] the “Percent Control” value was 100%.
With CCS(=O)(=O)c1ccc(OC)c(Nc2ncc(-c3cccc(OC)c3)o2)c1 [GW580509X] the “Percent Control” value was 100%.
In the case of CCc1ccc(Oc2nccc(-c3c(-c4ccc(F)cc4)ncn3C3CCNCC3)n2)cc1 [SB-242719], the “Percent Control” value is reported as 87%.
For NS(=O)(=O)c1ccc(N/N=C2\C(=O)Nc3ccc(C(=O)NCc4ccncc4)cc32)cc1 [GW300657X], the “Percent Control” value was 99%.
With COc1ccc(COc2ccc(Cc3cnc(N)nc3N)cc2OC)cc1 [GW632580X] the “Percent Control” value was 82%.
NS(=O)(=O)c1ccc(Nc2ncc(-c3ccccc3)o2)cc1 [GW572399X] was tested, and the “Percent Control” value was 100%.
For COC(=O)Nc1nc2ccc(Oc3ccc(NC(=O)Nc4cc(C(F)(F)F)ccc4F)cc3)cc2s1.Cl [GW693917A], the “Percent Control” value was 100%.
In the case of COc1cc(C)c(N(C)C(=O)CN(C)C)cc1Nc1nc(Nc2cccc(F)c2C(N)=O)c2cc[nH]c2n1 [GSK2219385], the “Percent Control” value is reported as 100%.
With COc1cc(N2CCN(C(C)C)CC2)ccc1Nc1nc(Nc2ccc(F)cc2C(=O)NC[C@@H](O)CO)c2cc[nH]c2n1 [GSK1392956A] the “Percent Control” value was 100%.
In the case of CC(C)COC(=O)c1ccc2c(c1)/C(=C/Nc1ccc(S(N)(=O)=O)cc1)C(=O)N2 [GW416981X], the “Percent Control” value is reported as 95%.
Cl.c1ccc(Cc2nc3ccc(Nc4ncnc5ccccc45)cc3[nH]2)cc1 [GR269666A] was tested, and the “Percent Control” value was 100%.
With CCn1c(-c2nonc2N)nc2c(C#CC(C)(C)O)nc(OCCNC)cc21.Cl [GSK949675] the “Percent Control” value was 100%.
With COc1cc2ncn(-c3cc(O[C@H](C)c4ccccc4Cl)c(C(N)=O)s3)c2cc1OC [GSK237701A] the “Percent Control” value was 33%.
COc1cccc(-n2ncc3c(N/N=C/c4ccncc4)ncnc32)c1 [GW784752X] was tested, and the “Percent Control” value was 100%.
For C[C@@H](Oc1cc(-n2cnc3ccc(OC4CCN(C)CC4)cc32)sc1C(N)=O)c1ccccc1Cl [GSK579289A], the “Percent Control” value was 93%.
Cl.O=C(Nc1ccc(Oc2ccc3[nH]c(NC(=O)c4ccccc4)nc3c2)cc1)Nc1cc(C(F)(F)F)ccc1F [GW709042A] was tested, and the “Percent Control” value was 100%.
C/C(Nc1ccc(S(N)(=O)=O)cc1)=C1/C(=O)Nc2ccccc21 [GW335962X] was tested, and the “Percent Control” value was 67%.
